Sampled rows, rich in hits. Any-hit rate of the full collection: about 0.39%.
MmCpn inh – blocks the Methanococcus maripaludis chaperonin Mm-Cpn. AID 504842. 330,000 compounds, 0.031% hits. Potency, µM (series often up to 76.9 µM), actives largely listed as inhibitors. purified Mm-Cpn ATPase, ADP Transcreener TR-FRET; note: nearly all actives have a fitted effect of over 80% in size
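TR-FRET (320 nm excitation; 590 and 665 nm emission) reports ADP made from 10 uM ATP by 25 nM enzyme; compounds were preincubated 10 min, reaction run 30 min, both at 37°C.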
Anesthetic bind – binds horse apoferritin like a general anesthetic; P02791; apoferritin/1-aminoanthracene competitive binding, fluorescence; Potency, µM (series often up to 77.5 µM), most hits filed as inhibitors; 350,000 compounds, 0.074% hits; AID 485281; note: nearly all actives have a fitted effect of over 20% in size
Target sequence (P02791 2-175 limits assumed): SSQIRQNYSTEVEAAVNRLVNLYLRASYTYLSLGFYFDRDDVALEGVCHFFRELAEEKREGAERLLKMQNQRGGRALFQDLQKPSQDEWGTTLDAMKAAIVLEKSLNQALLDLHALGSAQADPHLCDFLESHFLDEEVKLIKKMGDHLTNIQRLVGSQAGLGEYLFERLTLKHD
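Probe: 1-aminoanthracene (50% saturated, PBS). Protein: horse-spleen apoferritin, 10 uM. Incubation: 10 min, room temperature. Detection: 380 nm excitation, 535 nm emission. Analysis: normalized response, four-parameter Hill.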
CCT modulator – modulators of cytosolic chaperonin (CCT/TRiC) activity; 360,000 compounds, 0.3% hits; purified chaperonin ATPase assay, HTRF ADP detection, 30 min; activity change, % (test concentration not listed), hits read low; in the data active = activity change below about -30%
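Nucleotide hydrolysis assay: TRiC at 20–40 nM final (set by batch activity) with 10 uM ATP, 30 min at 37 °C, in presence of 76 uM compound. Detection by competitive ADP HTRF, 30 min ambient.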
ERG Ets-DNA blk – ERG Ets/DNA interaction inhibition; P11308; fluorescence polarization, His-ERG Ets domain / labelled DNA; Potency, µM (highest dose often 76.9 µM), usual class: inhibitors; 370,000 compounds, 0.028% hits; active = well fitted inhibition curve with a large enough effect in the polarisation, with a control signal flat; inconclusive = small, poorly fitted or top-dose-only effect, or effect the other way, or a change in a side signal; inactive = no such curve, though single readings can be large or run the other way; the % refers to the polarisation;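 note: polarization taken with two DNA probes labelled with fluorescein and Texas red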
Target sequence (P11308 whole entry, looked up, the tested form may be a part): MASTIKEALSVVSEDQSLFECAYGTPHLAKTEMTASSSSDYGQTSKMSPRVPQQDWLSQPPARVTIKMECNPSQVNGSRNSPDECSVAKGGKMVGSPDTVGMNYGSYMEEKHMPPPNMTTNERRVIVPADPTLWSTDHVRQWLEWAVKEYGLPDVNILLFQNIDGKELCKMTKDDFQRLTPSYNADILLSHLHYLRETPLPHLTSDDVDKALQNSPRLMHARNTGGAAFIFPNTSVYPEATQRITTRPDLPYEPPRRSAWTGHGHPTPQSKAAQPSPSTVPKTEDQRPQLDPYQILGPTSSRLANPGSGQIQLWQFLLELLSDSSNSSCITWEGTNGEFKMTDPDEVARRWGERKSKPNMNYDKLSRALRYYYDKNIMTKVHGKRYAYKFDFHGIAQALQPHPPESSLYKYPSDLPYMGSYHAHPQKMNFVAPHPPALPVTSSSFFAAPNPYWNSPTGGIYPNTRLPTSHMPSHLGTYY
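His-tagged ERG Ets domain (1 uM in the protein solution; 300mM KCl, 50mM Tris-HCl, 1mM EDTA, 1mM DTT, pH 7.5) received compound, then a probe mix of 5 nM fluorescein-DNA and 100nM Texas-615-DNA. Fluorescence polarization was read for both dyes.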
Hits are given with their value. Unless noted, calls come from the whole dose curve; as a rule, active = well fitted curve in the direction sought with a large enough effect; inconclusive = small, poorly fitted or top-dose-only effect, or another doubt; inactive = no such curve, though single readings can be large; an effect the other way counts as inactive or inconclusive.

Screening CC(=O)N1c2c(cc(Br)cc2S(=O)(=O)Nc2c(C)n(C)n(-c3ccccc3)c2=O)CC1C (configuration not stated) returned MmCpn inh inactive, Anesthetic bind inactive, CCT modulator -41 and ERG Ets-DNA blk inactive.
Screening CN(CC(=O)O/N=C(\N)c1cccc([N+](=O)[O-])c1)S(=O)(=O)c1ccccc1 returned MmCpn inh inactive, Anesthetic bind 28µM, CCT modulator inactive and ERG Ets-DNA blk inactive.
For NS(=O)(=O)c1ccc(CNC(=O)c2cc(-c3ccccn3)nc3ccc(Cl)cc23)cc1 the results were MmCpn inh inconclusive, Anesthetic bind inactive, CCT modulator -55 and ERG Ets-DNA blk inactive.
O=C(COC(=O)c1cccc([N+](=O)[O-])c1)Nc1ccc(Cl)cn1 was read as MmCpn inh inactive, CCT modulator -42 and ERG Ets-DNA blk inactive.
`CC12CCC(=O)N1C(C(=O)Nc1nnc(SCc3ccc(F)cc3)s1)CS2` (configuration not stated) gave MmCpn inh inactive, Anesthetic bind 22µM, CCT modulator inactive and ERG Ets-DNA blk inactive.
Screening CCCCCNC(=O)c1cc2c(=O)n3ccccc3nc2n1C returned Anesthetic bind inactive and ERG Ets-DNA blk inactive.
Screening CC(C)Cn1cc(NC(=O)NCc2ccc(Cl)cc2)c2ccccc2c1=O returned Anesthetic bind inactive and ERG Ets-DNA blk inactive.
`CC(=O)n1cc(C2CC(=O)OC3=C2CC(=O)C(C)(C)C3)c2ccccc21` (configuration not stated) gave CCT modulator -106.
O=C(NCCCCc1ccccc1)C1CC(c2cccc(F)c2)=NO1 (configuration not stated) was read as MmCpn inh inactive, Anesthetic bind inactive, CCT modulator -34 and ERG Ets-DNA blk inactive.
`CC(=O)c1ccc(OCC(=O)NC2CCCCCC2)cc1` gave MmCpn inh inactive and CCT modulator inactive.
Cc1ccc(O)c(NC2=C(Cl)C(=O)N(Cc3ccccc3)C2=O)c1 was read as MmCpn inh inactive, Anesthetic bind 22.4µM, CCT modulator inactive and ERG Ets-DNA blk inactive.
CCN(CC)C(=O)Cn1c(=O)n(Cc2ccc(C(=O)NCCCOC)cc2)c(=O)c2ccccc21 was read as Anesthetic bind inactive and ERG Ets-DNA blk inactive.
Screening CCC(C)c1ccc(NC(=S)NCCn2cc(Br)cn2)cc1 (configuration not stated) returned MmCpn inh inactive, Anesthetic bind inconclusive, CCT modulator inactive and ERG Ets-DNA blk inactive.
For CC(C)c1ccc(NC2CCCN(C(=O)CCN3CCCC3=O)C2)cc1 (configuration not stated) the results were MmCpn inh inactive, Anesthetic bind inactive, CCT modulator -34.0 and ERG Ets-DNA blk inactive.
For O=Cc1cccn1Cc1ccc(Cl)cc1Cl the results were MmCpn inh inactive, Anesthetic bind 14.1µM, CCT modulator inactive and ERG Ets-DNA blk inactive.
For CCn1c(C)[n+](CC)c2ccc(C(=O)N(C)c3ccccc3)cc21 the results were MmCpn inh inactive, Anesthetic bind inactive, CCT modulator -33 and ERG Ets-DNA blk inactive.
`Cc1ccc(CNC(=O)c2ccc(Cn3nc(C)cc3C)o2)cc1` gave MmCpn inh inactive, Anesthetic bind inactive, CCT modulator -73 and ERG Ets-DNA blk inactive.
For COc1ccc(-c2[nH]c(-c3ccccc3)nc2SCC(=O)Nc2ccc3c(c2)OCO3)cc1 the results were Anesthetic bind inactive and ERG Ets-DNA blk inactive.
`CN(C)c1nc(-c2ccccc2)ncc1S(=O)(=O)c1ccccc1` gave MmCpn inh inactive, Anesthetic bind inactive, CCT modulator -32 and ERG Ets-DNA blk inactive.
Screening C[C@@H]1ON(C)[C@H]2C[C@H]3c4[nH]c5ccc(-c6ccc7c(c6)OCO7)cc5c4CCN3C[C@@H]12 returned CCT modulator -72.9.
`C[C@@H]1Cn2cnc(C(=O)NCC(=O)OC(C)(C)C)c2C(=O)N1` gave CCT modulator inactive.
Screening COc1cccc(Cn2c(Oc3cc(C)cc(C)c3)nc3c2c(=O)n(C)c(=O)n3C)c1 returned Anesthetic bind inactive and ERG Ets-DNA blk inactive.
`COc1ccc(CNC(=O)CN(C(=O)c2csnn2)c2ccc(C(C)=O)cc2)cc1` gave MmCpn inh inactive, Anesthetic bind inactive, CCT modulator -40 and ERG Ets-DNA blk inactive.
Screening COc1ccc(C)cc1S(=O)(=O)N1CCN(c2cccc(Cl)c2)CC1 returned Anesthetic bind inactive and ERG Ets-DNA blk inactive.
For CC(C)C[C@H](NC(=O)[C@H](Cc1ccccc1)NC(=O)CNC(=O)[C@H](CCC(=O)O)NC(=O)[C@H](CCCNC(=N)N)NC(=O)[C@H](C)NC(=O)[C@H](C)NC(=O)[C@@H](N)CC(=O)O)C(=O)N[C@@H](CC(=O)O)C(=O)N[C@H](C(=O)N[C@@H](CC(C)C)C(=O)N[C@H](C(=O)N[C@H](C(=O)N[C@@H](CC(C)C)C(=O)N[C@@H](Cc1cnc[nH]1)C(=O)N[C@@H](CCCNC(=N)N)C(=O)N[C@@H](C)C(=O)NCC(=O)N[C@@H](C)C(=O)N[C@@H](CCCNC(=N)N)C(=O)O)C(C)C)C(C)C)[C@@H](C)O the results were Anesthetic bind inactive.
O=C(COc1ccc(Cl)cc1)Nc1nc(-c2ccc(S(=O)(=O)N3CCOCC3)cc2)cs1 was read as MmCpn inh 44.7µM, Anesthetic bind inactive, CCT modulator inactive and ERG Ets-DNA blk inactive.
`CC1CCc2c(sc3nn[nH]c(=O)c23)C1` (configuration not stated) gave MmCpn inh inactive, Anesthetic bind 25.1µM and CCT modulator inactive.
CNc1ccc(C(=O)Oc2cc(O/N=[N+](\[O-])N(C)C)c([N+](=O)[O-])cc2[N+](=O)[O-])cc1 was read as Anesthetic bind inactive.
`O=S(=O)(Nc1cccc2cccnc12)c1ccccc1O` gave Anesthetic bind inactive.
`CCC(CC)NC(=O)COC(=O)c1cc(SC)ccc1Cl` gave MmCpn inh inactive, Anesthetic bind inactive, CCT modulator inactive and ERG Ets-DNA blk 12.6µM.
`CCc1nn2c(=O)cc(COC(=O)c3cccc(NC(=O)c4ccccc4C)c3)nc2s1` gave Anesthetic bind inactive and ERG Ets-DNA blk inactive.
`COc1cc(C(=O)Nc2nnc(S(=O)(=O)N3CCCCCC3)s2)cc(OC)c1OC` gave MmCpn inh inactive, Anesthetic bind inactive, CCT modulator -32.5 and ERG Ets-DNA blk inactive.
For Nc1ccc(C23CC4CC(CC(CO)(C4)C2)C3)cc1 the results were MmCpn inh inactive, Anesthetic bind inconclusive, CCT modulator inactive and ERG Ets-DNA blk inactive.
Screening C/C(N)=C(/C#N)C(=O)COC(=O)CSc1ccccc1 returned MmCpn inh inactive, Anesthetic bind inactive, CCT modulator inactive and ERG Ets-DNA blk inactive.
CC1CCN(CCNC(=O)C2CCN(S(=O)(=O)c3cccc4nsnc34)CC2)CC1 was read as MmCpn inh inactive, Anesthetic bind inactive, CCT modulator inactive and ERG Ets-DNA blk inactive.
For CSc1nsc(/C=C/Nc2ccc(F)cc2)c1C#N the results were MmCpn inh inactive, Anesthetic bind inactive, CCT modulator inactive and ERG Ets-DNA blk inactive.
For COc1nccnc1NS(=O)(=O)c1ccc(NC(=S)NC(=O)c2cccc(F)c2)cc1 the results were MmCpn inh inactive, Anesthetic bind inactive and CCT modulator -63.
`Cc1ccc(S(=O)(=O)CNC(=S)c2ccc3ccccc3c2)cc1` gave MmCpn inh inactive, Anesthetic bind 25µM, CCT modulator inactive and ERG Ets-DNA blk inactive.
For O=C(Nc1nnc(N2CCCCCC2)s1)Nc1ccccc1C(F)(F)F the results were Anesthetic bind inconclusive and ERG Ets-DNA blk inactive.
Screening Cc1ccc(S(=O)(=O)CNC(=S)c2cccc(C)c2)cc1 returned MmCpn inh inactive, Anesthetic bind 28µM, CCT modulator inactive and ERG Ets-DNA blk inactive.
